Data from PubChem BioAssay (NCI).
This is part of a sample that, as a whole, favours compounds with a hit. Of some 79,000 tested, about 15% had one in any assay. Activity calls are given as the source filed them. Cut-off read from the data, not from the text of the source: active = growth inhibition above about 70%; inactive = the rest.

Tests used:
[1] = NCI Yeast Anticancer Drug Screen. Data for the rad50 strain (AID 155);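 note: 0% = growth of vehicle-only cultures of the same strain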; settings: S. cerevisiae rad50 strain growth inhibition, stronger effect = higher value
How it was run: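 Readout: growth inhibition relative to vehicle-treated cultures. Compound exposure was carried out in a genetically defined yeast strain deficient in DNA damage repair.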

[2] = NCI Yeast Anticancer Drug Screen. Data for the mec2-1 strain (AID 157); settings: S. cerevisiae mec2-1 strain, stronger effect = higher value
How it was run: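 Compounds were applied to mec2-1 yeast cells. Their growth was then compared with that of vehicle-treated cultures to give growth inhibition.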

[3] = NCI Yeast Anticancer Drug Screen. Data for the sgs1 mgt1 strain (AID 161);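 note: 0% = growth of cultures given vehicle only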; settings: S. cerevisiae sgs1 mgt1 strain, stronger effect = higher value
How it was run: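 Compounds are added to genetically altered yeast, and growth is compared with cultures given vehicle alone to give percent inhibition.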

[4] = NCI Yeast Anticancer Drug Screen. Data for the cln2 rad14 strain (AID 165);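 note: 0% = growth equal to vehicle treated cultures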; settings: S. cerevisiae cln2 rad14 strain, stronger effect = higher value
How it was run: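 Strain: cln2 rad14 yeast, altered in cell cycle control and DNA damage repair. Read-out: growth inhibition vs vehicle.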

[5] = NCI Yeast Anticancer Drug Screen. Data for the bub3 strain (AID 167); settings: S. cerevisiae bub3 mutant strain, stronger effect = higher value
How it was run: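 Readout: yeast growth inhibition, expressed relative to vehicle-only wells. The test organism is a mutant strain from a panel with lesions in DNA repair or checkpoint genes.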

[6] = NCI Yeast Anticancer Drug Screen. Data for the mlh1 rad18 strain (AID 175); settings: S. cerevisiae mlh1 rad18 strain growth inhibition, stronger effect = higher value
How it was run: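 A repair-deficient yeast strain is exposed to test compound, and growth is scored relative to vehicle-treated controls.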

[7] = at 5.0 µM (retest, dose inferred, filed as 0.5)
[8] = at 50.0 µM (retest, dose inferred, filed as 5.0)

Measured: growth inhibition

O=C1C=CC2C3C(=O)N(c4ccccc4)C(=O)C3C1N2Cc1ccccc1 (centres undefined)
active: [3]; [8] 70% | [5]; [8] 78% | [6]; [8] 79%
inactive: [1]; [7] 18% | [1]; [8] 48% | [2]; [7] 18% | [2]; [8] 58% | [3]; [7] 50% | [3]; at 50.0 µM 69.2% | [4]; [7] 21% | [4]; [8] 56% | [4]; at 50.0 µM 43.2% | [5]; [7] 24% | [5]; at 50.0 µM 61.9% | [6]; [7] 51%

O=C(c1ccccc1)N(CCCl)C(=O)N(CCCl)C(=O)c1ccccc1
active: [1]; at 50.0 µM 78%
inactive: [1]; [7] 47% | [1]; [8] 56% | [2]; [7] 68% | [2]; [8] 52% | [2]; at 50.0 µM 48.9% | [3]; [7] -7% | [3]; [8] 68% | [4]; [7] 45% | [4]; [8] 56% | [6]; [7] 31% | [6]; [8] 36% | [6]; at 50.0 µM 68%

N#Cc1ccc(Br)cc1[N+](=O)[O-]
active: [1]; at 50.0 µM 91.2% | [2]; at 50.0 µM 93.2% | [3]; [7] 74% | [3]; [8] 100% | [4]; [7] 90% | [4]; [8] 100% | [5]; [7] 87% | [5]; [8] 100% | [6]; at 50.0 µM 92%
inactive: [1]; [7] 45% | [1]; [8] 64% | [2]; [7] 41% | [2]; [8] 63% | [6]; [7] 33% | [6]; [8] 61%

C=CCCCCCCCCC(=O)NN
active: [1]; [8] 92% | [2]; [8] 79% | [3]; [8] 92% | [4]; [8] 81% | [5]; [8] 85% | [6]; [8] 91%
inactive: [1]; [7] 18% | [2]; [7] -1% | [3]; [7] 15% | [4]; [7] -8% | [5]; [7] 0% | [6]; [7] -25%

Oc1ccc(Cc2ccc(Cl)cc2)c(O)c1
active: [1]; [8] 98% | [2]; [8] 99% | [3]; [8] 99% | [4]; [8] 98%
inactive: [1]; [7] 3% | [2]; [7] -5% | [3]; [7] -1% | [4]; [7] 0%

C/C(=N\NC(=S)N1CCC1)c1ccccn1
active: [1]; [7] 91% | [1]; [8] 96% | [2]; [7] 88% | [2]; [8] 98% | [3]; [7] 92% | [3]; [8] 99% | [3]; at 50.0 µM 87.8% | [4]; [7] 93% | [4]; [8] 96% | [4]; at 50.0 µM 87% | [5]; [7] 94% | [5]; [8] 98% | [5]; at 50.0 µM 87.5% | [6]; [7] 93% | [6]; [8] 96%

O=C1C=CC(=O)N1c1cc(Cl)c(Cl)cc1Cl
active: [1]; [8] 86% | [1]; at 50.0 µM 91.6% | [2]; [8] 98% | [3]; [7] 101% | [3]; [8] 100% | [4]; [7] 89% | [4]; [8] 100% | [5]; [7] 101% | [5]; [8] 100% | [6]; [8] 99% | [6]; at 50.0 µM 91.5%
inactive: [1]; [7] 32% | [2]; [7] 51% | [2]; at 50.0 µM 27.1% | [6]; [7] 32%

COC(=O)c1ccc(Cl)c(NN)c1
inactive: [1]; [7] 49% | [1]; [8] 66% | [2]; [7] 29% | [2]; [8] 59% | [4]; [7] 61% | [6]; [7] 38% | [6]; [8] 42%
active: [1]; at 50.0 µM 90.4% | [2]; at 50.0 µM 92.8% | [3]; [7] 86% | [3]; [8] 98% | [4]; [8] 99% | [5]; [7] 93% | [5]; [8] 99% | [6]; at 50.0 µM 88.7%

CC(=O)Oc1c(Br)cc(Br)cc1C(OC(C)=O)OC(C)=O
active: [1]; [8] 96% | [2]; [8] 87% | [3]; [8] 99% | [5]; [8] 99% | [6]; [8] 93%
inactive: [1]; [7] 20% | [2]; [7] 8% | [3]; [7] 19% | [4]; [7] 3% | [4]; [8] 52% | [5]; [7] 6% | [6]; [7] -5%

Cc1ccc(Nc2n[nH]c(=S)s2)cc1F
active: [1]; [8] 90% | [1]; at 50.0 µM 85.8% | [2]; [8] 93% | [2]; at 50.0 µM 78.2% | [3]; [8] 79% | [4]; [8] 80% | [5]; [8] 80% | [6]; [8] 84% | [6]; at 50.0 µM 77.2%
inactive: [1]; [7] 37% | [2]; [7] 46% | [3]; [7] 8% | [4]; [7] 49% | [5]; [7] 28% | [6]; [7] 27%

C/C(=N\NC(=S)N(C)C)c1ccccn1
active: [1]; [7] 94% | [1]; [8] 98% | [2]; [7] 92% | [2]; [8] 99% | [3]; [7] 93% | [3]; [8] 99% | [3]; at 50.0 µM 88.6% | [4]; [7] 91% | [4]; [8] 97% | [4]; at 50.0 µM 89.3% | [5]; [7] 95% | [5]; [8] 99% | [5]; at 50.0 µM 88.7% | [6]; [7] 95% | [6]; [8] 98%

S=C(S)OCN1CCOCC1
inactive: [1]; [8] 32% | [3]; [8] 28% | [4]; [7] 58% | [4]; [8] 20% | [5]; [7] 55% | [5]; [8] 27% | [6]; [7] 51% | [6]; [8] 35%
active: [1]; [7] 80% | [1]; at 50.0 µM 98.1% | [3]; [7] 70% | [3]; at 50.0 µM 96.8% | [4]; at 50.0 µM 97.3% | [5]; at 50.0 µM 98.8% | [6]; at 50.0 µM 98.2%

O=C1/C(=C\c2ccc([N+](=O)[O-])cc2)CS(=O)(=O)C/C1=C/c1ccc([N+](=O)[O-])cc1
active: [1]; [7] 81% | [1]; [8] 96% | [2]; [7] 97% | [2]; [8] 98% | [3]; [7] 93% | [3]; [8] 96% | [3]; at 50.0 µM 87.2% | [4]; [7] 91% | [4]; [8] 97% | [4]; at 50.0 µM 86.8% | [5]; [7] 97% | [5]; [8] 99% | [5]; at 50.0 µM 87.6% | [6]; [7] 94% | [6]; [8] 96%

C(CCc1nn[nH]n1)CCC1CCCCC1
active: [1]; [8] 98% | [2]; [8] 98% | [3]; [8] 95% | [4]; [8] 97% | [5]; [8] 98% | [6]; [8] 97%
inactive: [1]; [7] 13% | [2]; [7] 10% | [3]; [7] 11% | [4]; [7] 19% | [5]; [7] 11% | [6]; [7] -16%

Cc1cc(O)c(O)c(C(C)(C)CC(C)(C)C)c1
active: [1]; [8] 87% | [1]; at 50.0 µM 91.3% | [2]; [8] 83% | [2]; at 50.0 µM 92.5% | [3]; [7] 97% | [3]; [8] 100% | [4]; [7] 78% | [4]; [8] 100% | [5]; [7] 94% | [5]; [8] 99%
inactive: [1]; [7] 36% | [2]; [7] 38%

Cc1c(O)ccc(SC#N)c1C
inactive: [1]; [7] -7% | [2]; [7] 2% | [3]; [7] 7% | [5]; [7] -3% | [6]; [7] -1%
active: [1]; [8] 82% | [1]; at 50.0 µM 88.5% | [2]; [8] 74% | [2]; at 50.0 µM 83.8% | [3]; [8] 75% | [3]; at 50.0 µM 86.7% | [5]; [8] 84% | [5]; at 50.0 µM 87.5% | [6]; [8] 87% | [6]; at 50.0 µM 88.5%

C[C@@H]1CCC([C@@H](C)[C@H]2CC[C@H]3[C@@H]4CC[C@H]5C[C@@H](O)CC[C@]5(C)[C@H]4CC[C@]23C)=NC1
inactive: [4]; [7] 60%
active: [1]; [7] 73% | [1]; [8] 98% | [1]; at 50.0 µM 87.5% | [3]; [7] 90% | [3]; [8] 99% | [3]; at 50.0 µM 91.6% | [4]; [8] 98% | [4]; at 50.0 µM 88.7% | [5]; [7] 84% | [5]; [8] 98% | [5]; at 50.0 µM 88.5% | [6]; [7] 95% | [6]; [8] 98% | [6]; at 50.0 µM 89%

N#C/C(=N\Nc1ccc(Cl)cc1)C(=O)C1CC1
active: [1]; at 50.0 µM 86.4% | [3]; [8] 70% | [3]; at 50.0 µM 85.7% | [4]; at 50.0 µM 85.5% | [5]; [8] 78% | [5]; at 50.0 µM 77.4% | [6]; at 50.0 µM 82%
inactive: [1]; [7] 59% | [1]; [8] 62% | [3]; [7] 58% | [4]; [7] 55% | [4]; [8] 55% | [5]; [7] 51% | [6]; [7] 62% | [6]; [8] 69%
